Test results taken from ChEMBL document CHEMBL3988442, “University of Dundee, Small-Polar-MMV Screening Library” (2021).

These compounds were tested against AMP-activated protein kinase, AMPK (Homo sapiens) (UniProt P54646+O43741+P54619+Q9UGJ0+Q9Y478+Q13131+Q9UGI9) (assay: AMP-dependent Kinase enzyme assay. An in vitro enzyme assay that detects ADP turnover that is directly proportional to AMPK activity. This uses naive AMPK that is activated during the assay with MK-8722). Conditions: 30 µM.
Assay type: functional
Design: scale not given: direction of the effect not stated beside the values

Row | Structure (SMILES) | Percent Effect [%]
1 | Cc1n[nH]c(C)c1NC(=O)NCc1ccccn1 | -10.3
2 | Cn1c(N)nnc1SCc1c(F)cccc1Br | 4.93
3 | CCn1ncc(CN2CCC(c3ncc(Cl)cc3S(C)(=O)=O)CC2)c1C | 6.21
4 | Cc1c(C(=O)NCCC(=O)N2CCCC2)cccc1-c1ccccn1 | 13.9
5 | Cc1cc(C2CCCN(CCc3ccc4c(c3)CCO4)C2)n[nH]1 (stereo not given) | 3.65
6 | CCn1cc(CNCCNc2ncc(Cl)cc2Cl)cn1 | 4.84
7 | Cn1cc(CC(=O)N2CCCC(c3ccn[nH]3)C2)cn1 (stereo not given) | -1.05
8 | COc1nc2c(cc1C(=O)NC(C)Cc1cnccn1)CCC2 (stereo not given) | -1.98
9 | COc1cccc([C@@]2(O)CC[C@@H]3CN(C(=O)c4ccn(C)n4)C[C@@H]32)c1 | 12.3
10 | Cn1cccc1CN(C(=O)CC(CC(=O)O)c1cccs1)C1CC1 (stereo not given) | -2.3
11 | Cc1ncccc1C(=O)Nc1cccc(Cn2ccccc2=O)c1 | 3.58
12 | CC(C)Cc1cc(CNC(=O)c2cccc3c2NCCC3)no1 | 1.24
13 | COc1ccc(C2(C(=O)N3CC(c4cccnc4)C3)CC2(C)C)cc1 (stereo not given) | -5.88
14 | O=C(NCC1CCOC1)c1cc(-c2cccc(Cl)c2)[nH]n1 (stereo not given) | 7.17
15 | CCNc1ncc(C(=O)NCc2csc(C)n2)cn1 | -2.12
16 | COc1cccc(-c2n[nH]cc2-c2nc(CN3CCCC3)no2)c1 | -4.34
17 | O=C(C1CCCN(c2nc3ccccc3cc2CO)C1)N1CCCC1 (stereo not given) | 9.42
18 | COC[C@]1(O)CCN(c2cc(C3CC3)ncn2)CC1(C)C | 10.6
19 | CCN(CC)CCN(CC(C)C)c1cc(C(F)(F)F)nc2ncnn12 | 0.943
20 | Cc1cc(NC(=O)C(C)NCCn2cccn2)no1 (stereo not given) | -0.416
